The values below come from PubChem BioAssay (NCATS).

Records with an inconclusive call do not appear. A call without a number means that no potency is given here. Activity calls are given as the source filed them. The call rests on the fitted dose curve; in most records, active means well fitted cell-killing curve with a large enough effect; inconclusive means small, poorly fitted or top-dose-only effect, or effect the other way; inactive means no such curve, though single readings can be large or run the other way.
Potency means the concentration at half of the fitted maximal effect.

This experiment in a line: Quantitative highthroughput screen to assess conditional lethalithy of SEM cells grown in RPMI1640 with unreated serum (RPMI+s) (AID 1963883). Further: nearly all actives have a fitted effect of over 35% in size. Conditions: SEM B-ALL cells, CellTiter-Glo viability, 48 h; series mostly up to 45.8 µM. The source says:
Assay Provider: Jason Cantor Ph.D.
Department of Biochemistry
University of Wisconsin-Madison, Madison, WI, USA
Chemical screening studies have identified drug sensitivities across hundreds of cancer cell lines but most putative therapeutics fail to translate. Discovery and development of drug candidates in models that more accurately reflect nutrient levels in human blood is a major challenge. Here we performed high-throughput screens in conventional versus Human Plasma-Like Medium (HPLM) to identify compounds that were "missed" when screening using the artificial culture condition. Sets of conditional anticancer compounds spanned phases of clinical development and included non-oncology drugs were assessed. […] We also traced conditional phenotypes for several chemotherapeutics to availability of HPLM-specific metabolites and confirmed others for compounds whose reported targets are encoded by nonessential genes. Our findings establish generalizable strategies for exploiting conditional lethality in HPLM to reveal therapeutic candidates and mechanisms of action in cancer cells.
Described herein are the results of each viability screens against three cell lines: NOMO1 (an acute myeloid leukemia cell line); P12-Ichikawa (a T-cell acute lymphoblastic leukemia); and SEM (a B-cell ALL). Each assay was screened using 3 different cell culture media: homemade human plasma-Like medium with 10% dialyzed fetal bovine serum (HPLM+ds); RPMI1640 with 10% untreated FBS and 5mM glucose (RPMI+s); and RPMI1640 with 10% dialyzed fetal bovine serum and 5 mM glucose (RPMI+ds).
PROTOCOL TABLE (as described by Inglese J, Shamu CE and Guy RK. 2007)
SEQUENCE No. (e.g., 1, 2, 3, etc.); […] (e.g., Cells, Incubation, Reagent, etc.); VALUE and DESCRIPTION.
1; Cells; 5 uL; white, solid bottom 1536-well Greiner assay plate.
2; Compounds; 23 nL; Kalypsis pin tool (Wako USA) equipped with a 1536-well pin head to transfer to the assay plates.
3; Incubation; 48 hours; 37C incubation.
4; Reagent; 3 uL; CellTiter Glo (Promega).
5; Incubation; 5 min, room temperature
6; Detection; Luminescence, Viewlux PerkinElmer.
NOTES (numbers refer to Sequence numbers above)
1. Briefly, 5 ul of cell reagent was dispensed using a Multidrop Combi Dispenser. The NOMO1 and SEM cells were plated at 500 cells/well and the P12-Ichikawa line at 1000 cells/well.
2. After seeding the cells, 23 nL of MIPE 4.1 library compounds (in DMSO) were added to each plate using a Kalypsys 1536 Pintool dispenser. Bortezomib at final concentration of […] and DMSO were added to each plate as positive and negative controls respectively. For each screen, MIPE 4.1 compounds were added over an eleven-point concentration range […] in 3-fold dilutions.
3. Each plate was covered with a stainless steel gasketed lid to prevent evaporation and incubated for 48 hour at 37C, 95% relative humidity, and 5% CO2.
4-5. Three microliter CellTilter-GloTM luminescent substrate mix (Promega) reagent was added to the assay plate and incubated at room temperature for 5 min.
6. The luminescence signal was measured using a ViewLux (PerkinElmer) multiplate reader with a 2 second exposure time per plate. Data for each compound were normalized as percent viability such that measurements for DMSO and the empty well controls in each plate were defined as 100% and 0%, respectively.
Background: Cellular ATP, detected with luciferase, serves as a proxy for viable cell number.
For `CCN(CC)C(=O)c1ccc(C2=CC3(CCNCC3)Oc3cccc(O)c32)cc1`, the Potency result is “inactive”.
On to `CC(C)[C@]12O[C@@H]1[C@@H]1O[C@]13[C@]1(O[C@H]1C[C@@H]1C4=C(CC[C@@]13C)C(=O)OC4)[C@H]2O`, for which the Potency is 1.2 nM (active).
Next, `COc1ccc(C(=O)c2c(C)n(CCN3CCOCC3)c3ccccc23)cc1`: “inactive”; `CNC(=O)c1ccc(N2C(=S)N(c3ccc(C#N)c(C(F)(F)F)c3)C(=O)C23CCC3)cc1F`: “inactive”; `COc1cc(C(=O)N2CC[C@@H](O)[C@@H](N)C2)cc2nc(-c3cc4ccccc4n3CC3CC3)n(C)c12`: 186 nM (active).
Next, `O=c1[nH]c2ccc(Cl)cc2c(N[C@@H]2CN3CCC2CC3)c1-c1nc2ccccc2[nH]1`: 83.3 nM (active).
Under `CC[C@@H]1[C@@H](C)O[C@@](O)([C@@H](C)[C@H](O)[C@H](C)[C@H]2OC(=O)C=CC=C[C@@H](C)[C@@H]([C@@H](C)[C@@H](O)[C@H](C)[C@@]3(O)C[C@H](O[C@H]4C[C@H](O)[C@H](O)[C@H](C)O4)[C@H](CC)[C@@H](C)O3)OC(=O)C=CC=C[C@@H]2C)C[C@H]1O[C@H]1C[C@H](O)[C@H](O)[C@H](C)O1` stands 2640 nM (active).
For the compound `Cc1cc(SCc2sc(-c3ccc(C(F)(F)F)c(F)c3)nc2C)ccc1OCC(=O)O`, the Potency entry is “inactive”.
Next, `CC(C)(C)c1cc(C=C(C#N)C#N)cc(Br)c1O`: “inactive”; `COc1ccc(CC2NCCc3cc(OC)c(OC)cc32)cc1OC` (stereo not given): 14800 nM (active); `C[C@]12CC[C@H](O)CC1=CC[C@H]1[C@H]3CCC(=O)[C@@]3(C)CC[C@@H]12`: “inactive”.
Next, `C[C@]12CC[C@@H]3c4ccc(OC(=O)N(CCCl)CCCl)cc4CC[C@H]3[C@@H]1CC[C@@H]2OP(=O)(O)O`: 14800 nM (active); `Cc1ncc(OC[C@@]2(c3cccc(F)c3)C[C@H]2C(=O)Nc2ccc(F)cn2)c(C)n1`: “inactive”.
Consider `CN[C@@H]1Cc2cccc3[nH]c(=O)n(c23)C1`, for which the Potency entry is “inactive”.
Under `C[C@]12CC[C@H]3[C@@H](CC[C@@]45O[C@H]4C(O)=C(C#N)C[C@]35C)[C@H]1CC[C@H]2O` stands 18700 nM (active).
Next, `CN1C(=O)COc2c(C(=O)NC3CN4CCC3CC4)cc(Cl)cc21` (stereo not given): “inactive”; `NC1=NC(=O)N2CC12` (stereo not given): 1870 nM (active).
As to `Cc1ccccc1-n1c(Cn2ncc3c(N)ncnc32)nc2cccc(C)c2c1=O`, the Potency result is “inactive”.
Under `CC=C(C)C(=O)O[C@H]1C(C)=C2[C@@H]3OC(=O)[C@@](C)(O)[C@@]3(O)[C@@H](OC(=O)CCC)C[C@](C)(OC(C)=O)[C@@H]2[C@@H]1OC(=O)CCCCCCC` stands 33.2 nM (active); under `CCOC(=O)c1c(C(C#N)=CN)c2ccc(Cl)c(Cl)c2n1C`, 18700 nM (active); under `COC[C@@H](NC(C)=O)C(=O)NCc1ccccc1`, “inactive”.
Under `O=[N+]([O-])c1ncc[nH]1` stands “inactive”; under `COc1ccc2c(c1)[C@]13CCCCC1C(C2)N(C)CC3` (stereo not given in full), “inactive”.
Under `CCCC(C)(COC(N)=O)COC(=O)NC(C)C` (stereo not given) stands “inactive”.
Take `CCCC[N+]1(C)[C@H]2CC(OC(=O)[C@H](CO)c3ccccc3)C[C@H]1[C@H]1O[C@H]12` (stereo not given in full): the Potency result was “inactive”.
`c1ccc2c(CN3CCNCC3)cccc2c1`: the Potency result was “inactive”.
Next, `C[C@@H]1CC[C@@]2(OC1)O[C@H]1C[C@H]3[C@@H]4CC=C5C[C@@H](O[C@@H]6O[C@H](CO)[C@@H](O[C@@H]7O[C@@H](C)[C@H](O)[C@@H](O)[C@@H]7O)[C@H](O)[C@@H]6O[C@@H]6O[C@@H](C)[C@H](O)[C@@H](O)[C@@H]6O)CC[C@]5(C)[C@@H]4CC[C@]3(C)[C@@H]1[C@H]2C`: 14800 nM (active); `CN(C)[C@@H]1C(=O)C(C(N)=O)=C(O)[C@@]2(O)C(=O)C3=C(O)c4c(O)cccc4[C@@](C)(O)[C@H]3[C@H](O)[C@@H]12`: “inactive”.
With `COc1ccc2c(c[n+](C)c3c4cc5c(cc4ccc23)OCO5)c1OC`, the Potency is 8330 nM (active).
Under `CC(C)(O)C=CC(=O)[C@](C)(O)[C@H]1[C@H](O)C[C@]2(C)[C@@H]3CC=C4[C@@H](C=C(O)C(=O)C4(C)C)[C@]3(C)C(=O)C[C@@]12C` stands 46.9 nM (active); under `COC1=C[C@@H]2[C@@H]3Cc4ccc(OC)c(O)c4[C@]2(CCN3C)CC1=O`, “inactive”.
Under `CCOC(=O)Nc1ccc(NCc2ccc(F)cc2)cc1N` stands “inactive”; under `C[C@]12Cc3cn[nH]c3C[C@@H]1CC[C@@H]1[C@H]2CC[C@@]2(C)[C@H]1CC[C@]2(C)O`, “inactive”; under `CC(O)(CS(=O)(=O)c1ccc(F)cc1)C(=O)Nc1ccc(C#N)c(C(F)(F)F)c1` (stereo not given), 14800 nM (active).
Under `C[C@@H]1CC[C@H]2[C@@H](C)C(=O)O[C@@H]3O[C@@]4(C)CC[C@H]1[C@]32OO4` stands “inactive”; under `O=C(Oc1ccc([N+](=O)[O-])cc1)N1CCN(Cc2cccc(Oc3ccccc3)c2)CC1`, “inactive”.
For the compound `CC1(N2CCC(n3c([C@@H]4CCCNC4)nc4ccccc43)CC2)CCCCCCC1`, the Potency result was “inactive”.
Under `CCNC(=O)C[C@@H]1N=C(c2ccc(Cl)cc2)c2cc(OC)ccc2-n2c(C)nnc21` stands 1050 nM (active); under `C[C@]12CC[C@@H]3[C@@H](CCC4=CC(=O)CC[C@@H]43)[C@@H]1CC[C@@H]2OC(=O)CCc1ccccc1`, “inactive”; under `O=C(O)c1nn(Cc2ccc(Cl)cc2Cl)c2ccccc12`, “inactive”.
